Source: PubChem BioAssay AID651820 (National Center for Advancing Translational Sciences (NCATS), 2012)
Out of some 340,000 compounds screened, about 12,000 (3.5%) were called active. About 18% were inconclusive and are not listed. The full list was thinned out, with actives kept by preference. A number with no mark means an inactive call. The call rests on the fitted dose curve; in most records, active means well fitted inhibition curve with a large enough effect; inconclusive means small, poorly fitted or top-dose-only effect, or another doubt; inactive means no such curve, though single readings can be large or run the other way.

Test: qHTS Assay for Inhibitors of Hepatitis C Virus (HCV)
Details: Huh7.5.1 HCVcc-Cre infection, luciferase reporter, 44 h; series mostly up to 41.8 µM; activity change, negative = inhibition: at the top concentration
From the text: Hepatitis C virus (HCV) infects about 200 million people in the world. Many infected people progress to chronic liver disease including cirrhosis with a risk of developing liver cancer. To date, there is no effective vaccine for hepatitis C. Current therapy based on interferon is only effective in about half of the patients and is associated with significant adverse effects. The fraction of people with HCV who can complete a successful treatment is estimated to be no more than 10 percent. Recent development of direct-acting antivirals against HCV, such as protease and polymerase inhibitors, is promising but still requires combination with peginterferon and ribavirin for maximal efficacy. In addition, these agents are associated with high rate of resistance and many have significant side effects. Due to the lack of a culture system for infectious HCV, the search for new HCV drugs has been greatly hampered. […] High-throughput screening (HTS) with an infectious HCV system would cover the complete spectrum of potentially druggable targets in all stages of HCV lifecycle, and would have more biological relevance than other cell-based assays. Moreover, targeting several key processes in the viral life cycle may not only increase antiviral efficacy; more importantly, it may also reduce the capacity of the virus to develop resistance to the compound. The goal of this project is to identify novel HCV inhibitors as new therapies for hepatitis C, using a highly sensitive and specific assay platform which is based on a HCV infectious cell culture system established in the laboratory and adapted for high-throughput HCV drug screen. NIH Chemical Genomics Center [NCGC] NIH Molecular Libraries Probe Centers Network [MLPCN] MLPCN Grant: MH095511 Assay Submitter (PI): Jake Liang, NIDDK
The assay will start with plating 1,000 cells/well in 3 µL volume and culture for 4 h. Then 23 nL of compounds from the library collection will be added to each well, followed by adding 2.5 µL of HCVcc-Cre virus (~ 0.5 moi) and further cultured for 44 h before the luciferase assay. A volume of 4.5 µL luciferase substrates will be added to each well and the plates will be incubated at room temperature for 15 min. and then read for 15 sec. for the luciferase activity
On the % scale 0 is the no-effect control and ±100 the full control effect.

Row | SMILES | Potency | activity change, negative = inhibition
1 | O=C(OCC(=O)N1CCCC1)c1ccc(Cl)nc1 | – | 0.0144%
2 | CN(C)C(=O)c1coc2nc3ccccc3nc12 | – | -10.9%
3 | O=C(NCCCN1CCOCC1)c1cn(-c2ccccc2)nc1-c1ccc(F)cc1 | – | -20.5%
4 | COCCN(CCOC)C(=S)Nc1ccccc1Cl | – | -9.93%
5 | Cc1cc(OCCCC(=O)NCCN2C(=O)S/C(=C\c3cccnc3)C2=O)ccc1Cl | 10 µM (active) | –
6 | Cn1nnnc1SCC(=O)Nc1sccc1C(N)=O | – | 2.96%
7 | CCC1(CC)NC(=O)N(CC(=O)OCC(=O)c2cc(C)c(C)cc2C)C1=O | – | 0.464%
8 | Cc1cc(C)n2nc(C(=O)OC(C)C(=O)c3cc(C)c(C)cc3C)nc2n1 (stereo unspecified) | – | 3.37%
9 | CCOc1cc(NC(=S)NCc2ccco2)c(OCC)cc1NC(=O)c1ccco1 | 2.82 µM (active) | –
10 | CC(OC(=O)CNC(=O)c1ccc(Cl)c([N+](=O)[O-])c1)C(=O)NCc1ccco1 (stereo unspecified) | – | -1.08% [at 8.37 µM]
11 | COc1ccc(Cl)cc1NC(=O)CN1CCN(C(=O)N2CCOCC2)CC1 | – | -13.9%
12 | CN(C)C(=O)N=NC(=O)N(C)C | – | 2.13%
13 | O=C(COC(=O)CSc1ccccc1)Nc1ccc(F)cc1F | – | -7.26%
14 | CCC(=O)NCc1cc(-c2nn(C)c(=O)c3ccccc23)ccc1OC | – | -2.55%
15 | Cc1ccc(NC(=O)C2CC(=O)N(c3ccc4c(c3)OCCO4)C2)cc1S(=O)(=O)N1CCCCCC1 (stereo unspecified) | 10 µM (active) | –
16 | O=C(CCNC(=O)c1ccc(Cl)cc1)NC1CCCc2ccccc21 (stereo unspecified) | – | -24.4%
17 | O=C(c1cccc(S(=O)(=O)N2CCCCCC2)c1)N1CCN(Cc2ccccc2)CC1 | – | -17.4%
18 | Nc1ccc2c(c1)C(O)c1ccc(Cl)cc1-2 (stereo unspecified) | – | -6.9%
19 | CCCOC(=O)c1[nH]c2c(c1C)C(=O)CC(c1cc(OC)c(OC)c(OC)c1)C2 (stereo unspecified) | 4.47 µM (active) | –
20 | COc1cccc(NC(=O)C2C(c3ccccc3)C2(Cl)Cl)c1 (stereo unspecified) | 12.6 µM (active) | –
21 | Cc1ccc(S(=O)(=O)N2CCC(C(=O)N3CCCCCCC3)CC2)cc1 | – | 19.1%
22 | CCCCOc1ccc(CON(C(C)=O)C(C)=O)cc1Cl | – | -1.6%
23 | Cc1nn(Cc2ccccc2)c(C)c1C(=O)NCCN1C(=O)S/C(=C\c2ccc(F)cc2)C1=O | – | -17.6%
24 | CCOc1cc(-c2cc(-c3ccc(NC(C)=O)cc3)nc(N)c2C#N)ccc1O | 11.2 µM (active) | –
25 | Cn1c(-c2ccc(F)cc2)cnc1SCC(=O)NCc1ccco1 | – | 4.53%
26 | O=C(OCC(=O)N1CCCCC1)c1ccc(OC(F)(F)F)cc1 | – | -0.311%

Row | SMILES | Potency | activity change, negative = inhibition
27 | O=C(CNC(=O)c1ccccc1Br)NNC(=O)c1cccs1 | – | 9.22%
28 | O=C(CSc1nc2ccccc2c(=O)n1CCCO)N1CCc2ccccc21 | – | -6.38%
29 | CN(CC(=O)Nc1ccc(N2CCOCC2)cc1)CC(=O)Nc1ccccc1[N+](=O)[O-] | – | 0.537%
30 | O=C(NCCCN1CCOCC1)c1ccc2c(c1)N(Cc1cccc(F)c1)C(=O)c1ccccc1S2 | – | -10.1%
31 | Cc1cccc(NC(=O)c2cccnc2Cl)n1 | – | -2.06%
32 | COc1ccc(-c2cnc(SCCNC(=O)c3ccc4c(c3)OCO4)[nH]2)cc1 | – | 14.4% [at 8.37 µM]
33 | COc1cc(OC)cc(C(=O)NC(C(=O)N2CCC2)C(C)C)c1 (stereo unspecified) | – | -12.1%
34 | CCOC(=O)C1(CCOC)CCN(Cc2ccc(C(=O)OC)cc2)CC1 | – | 3.41%
35 | CCCn1c(C(=O)c2ccccc2OC)nc2ccccc21 | – | -3.79%
36 | Cc1ccc(S(=O)(=O)N(C)C)cc1NC(=O)C1Cc2ccccc2CN1C(=O)c1ccco1 (stereo unspecified) | – | 6.19%
37 | COCCCNC(=O)CSc1nc2ccc(N3CCOCC3)cc2c(=O)n1CCc1ccccc1 | – | 16.8%
38 | O=C(O)C1C2C=CC(O2)C1C(=O)Nc1ccccn1 (stereo unspecified) | – | 21%
39 | O=C1C=CN2CCCC2CC1 (stereo unspecified) | – | -5.11%
40 | Cc1ccc(NC(=O)C/C(N)=N/O)cc1Cl | – | -10.7%
41 | CC(C)(C)c1cc(C(=O)N/N=C/c2ccc([N+](=O)[O-])s2)n[nH]1 | 25.1 µM (active) | –
42 | O=C(NCCc1ccc(F)cc1)c1ccc(S(=O)(=O)N2CCCCC2)cc1 | – | -27.2%
43 | CC(=O)C[C@H](O)CC(=O)[C@@H]1OC(=O)[C@@H](C)C/C=C\Cc2ccccc21 | – | -6.09%
44 | CC[C@]12c3[nH]c4ccc(Cl)cc4c3CCN1C(=O)[C@@H](CC(=O)NCCCOC)C[C@@H]2C(=O)N1CCN(C(=O)C2CC2)CC1 | – | -19.7%
45 | C[C@@H]1CN([C@@H](C)CO)C(=O)c2cc(NC(=O)C3CC3)ccc2O[C@H]1CN(C)C | – | 19.1%
46 | COc1cccc(NC(=O)c2ccccc2SC)c1 | – | -1.29%
47 | COc1ccc(-c2noc(CCC(=O)N3CCN(c4cccc(C)c4)CC3)n2)cc1 | – | -3.79%
48 | O=[N+]([O-])c1ccc(S(=O)(=O)Nc2cccc(-c3ccc(N4CCCC4)nn3)c2)cc1 | – | -3.97%
49 | Cc1ccc2c(c1)C1CN(C)CCC1N2C(=O)c1ccccc1NS(=O)(=O)c1ccc(F)cc1C (stereo unspecified) | – | 6.03%
50 | CC(=O)Nc1cccc(NC(=O)c2ccc3c(c2)CCN3S(C)(=O)=O)c1 | – | 11.1%
51 | COc1ccc(C(=O)OCC(=O)c2ccc(Cl)s2)c(OC)c1OC | 2.51 µM (active) | –
52 | Cn1c(N)cc(=O)n(C)c1=S | – | 12%

Row | SMILES | Potency | activity change, negative = inhibition
53 | COc1ccc(C)cc1NC(=O)CSc1cccc[n+]1[O-] | – | 20.4%
54 | Cc1ccc(-n2c(SCC(=O)N3c4ccccc4Sc4ccccc43)nnc2-c2ccncc2)cc1 | – | 7.58%
55 | CN(C)C1=NC[C@H](Cc2ccccc2)N1CCc1ccc(F)cc1 | – | 9.99%
56 | COc1ccc(C(C(=O)NC2CCCCC2)N(C(=O)c2snc(C(N)=O)c2N)c2ccccc2OC)cc1 (stereo unspecified) | – | 0.443%
57 | CC(=O)Nc1ccc(NC(=O)C(C)OC(=O)c2ccccc2C(=O)c2ccc(Cl)c([N+](=O)[O-])c2)cc1 (stereo unspecified) | 11.2 µM (active) | –
58 | C=CCC[C@@H](Cc1ccc(F)cc1)C(=O)O[C@H](CNC(=O)[C@H](CC=C)CC(=O)N(CCO)Cc1ccccc1)c1ccccc1 | 8.91 µM (active) | –
59 | O=C(N/N=C/c1ccc2c(c1)OCO2)c1ccc(Cn2cc([N+](=O)[O-])cn2)o1 | – | 5.24%
60 | CC(=O)c1c(C)[nH]c(C(=O)OCC(=O)NCCC(C)C)c1C | 11.2 µM (active) | –
61 | CCOC(=O)CC1(NC(=O)c2cc(COc3cncc(Cl)c3)on2)CCCCC1 | 10 µM (active) | –
62 | Cc1nnc(NC(=O)Nc2ccc(Cl)c(Cl)c2)s1 | 14.1 µM (active) | –
63 | Cc1nc2sc(C(=O)c3ccccc3)c(N)c2c2c1CCCC2 | 25.1 µM (active) | –
64 | Cn1c(-c2ccc(F)cc2)cc2onc(-c3ccccc3Cl)c2c1=O | – | 15.1%
65 | Cc1cccc2sc(N(CCCN(C)C)C(=O)CCS(=O)(=O)c3ccccc3)nc12 | – | 7.99%
66 | CC1CC(C)(C)CC2(C1)NC(=O)N(CC(=O)Nc1nccs1)C2=O (stereo unspecified) | – | 21.6%
67 | CCNCCC(=O)N1c2ccccc2Sc2ccc(NC(=O)OCC)cc21 | 12.6 µM (active) | –
68 | O=C(CCCCCCCC(=O)N1CCCCC1)N1CCCCC1 | – | -4.7%
69 | CCOC(=O)N1CCN(C(c2cccnc2)c2ccc3cccnc3c2O)CC1 (stereo unspecified) | – | -17.6%
70 | Cc1ccc(CSc2nc3[nH]ncc3c(=O)[nH]2)cc1 | – | -3.65%
71 | O=C(COC(=O)CNS(=O)(=O)c1ccc(F)c(F)c1F)NC1CCCC1 | – | 14.1%
72 | CC1CCCCN1CCCNC(=O)Cn1ncc2c([nH]c3ccccc32)c1=O (stereo unspecified) | – | 12.5%
73 | O=C1c2ccccc2C(=O)C1c1ccccc1F | – | -1.17%
74 | CCCC(NCC(=O)Nc1ccccc1C(=O)NC1CC1)c1ccccc1 (stereo unspecified) | – | -16.5%
75 | CC(C)N(C(=O)CN1CCN(S(=O)(=O)c2ccc(Br)s2)CC1)C(C)C | – | 8.62%
76 | CC(C)(C)n1ncc2c(=O)n(Cc3ccc(Cl)cc3)cnc21 | 11.2 µM (active) | –
77 | CCNS(=O)(=O)c1ccc(CCC(=O)N2CCN(c3cc(Cl)ccc3C)CC2)cc1 | 11.2 µM (active) | –
78 | CCCCCCCCCCCCn1ccc(=N)cc1 | 0.501 µM (active) | –

Row | SMILES | Potency | activity change, negative = inhibition
79 | COC(=O)Cc1nc2c(N)nc(N)nc2[nH]c1=O | – | 5.65%
80 | COc1cccc(CC(=NO)c2cccc(OC)c2)c1 | – | 0.648%
81 | COc1nc(NC2CCCCC2)nc(N2CCCCCC2)n1 | – | -16.6%
82 | O=C(NCCS(=O)(=O)NCc1ccc(Cl)cc1)c1ccccc1 | – | 6.73% [at 8.37 µM]
83 | COc1cc(OC)c(C(=O)NCc2ccc3c(c2)OCO3)cc1OC | – | -27.1%
84 | CN(c1ccc(C(=O)N2CCc3ccccc3C2)cc1)S(C)(=O)=O | – | -3.55%
85 | CCN(CC)S(=O)(=O)c1ccc(NC(=O)c2cnc(C)cn2)cc1 | – | 2.31%
86 | Cc1noc(C)c1CSCC(=O)Nc1ccc(Br)cc1Cl | – | -2.49%
87 | CC(C#N)(NC(=O)CN1CCN(S(=O)(=O)c2cc(C(F)(F)F)ccc2Cl)CC1)C1CC1 (stereo unspecified) | – | -19.9%
88 | COC(=O)c1nc(NC(=O)c2ccc(C(C)(C)C)cc2)n[nH]1 | – | 17.8%
89 | CSc1ccc(/C=C2\NC(=O)NC2=O)cc1 | – | 23%
90 | COc1ccc(S(=O)(=O)NCCCCOc2ccc(Cl)cc2)cc1 | 25.1 µM (active) | –
91 | O=C(O)c1ccccc1-c1ccccc1C(=O)Nc1nccs1 | – | 7.11%
92 | Clc1ccc(Nc2ccc3ccccc3n2)cc1 | – | -14.2%
93 | Cc1nc(Nc2ccccc2C)c2cnn(C)c2n1 | – | 8.38%
94 | O=C(COC(=O)Cc1ccc([N+](=O)[O-])cc1)NC1CCCCCC1 | – | 23.3%
95 | O=C(NN=Cc1ccccc1O)NN=Cc1ccccc1O | 5.01 µM (active) | –
96 | O=c1c2c(nc3n1CCCCC3)sc1c(O)cccc12 | – | -3.44%
97 | c1ccc(-c2c[nH]c(-c3ccccc3)c2)cc1 | – | -6.21%
98 | Cn1c(CNC(=O)c2ccco2)nnc1SCC(=O)N1CCN(c2ccccc2)CC1 | – | 19.3%
99 | C[C@H](OC(=O)n1ccnc1)[C@@H]1O[C@@]2(C)CCC[C@@H]1O2 | – | 4.05%
100 | CCCn1c(=O)c(-c2ccccc2)c(O)c2ccccc21 | – | 0.771%
101 | CC1=NNC(=O)C1Cc1c(Cl)cccc1Cl (stereo unspecified) | – | 6.34%
